Results on 14 compounds are retold here after PubChem BioAssay (Tox21).

The nature of test [1]: A CellTox Green Cytotoxicity Assay to monitor cytotoxicity in HEK293 cells - 32 hour (AID 1224881). Note: nearly all actives have a fitted effect of over 40% in size. Note: potency is the fitted concentration of half-maximal effect. Summed up: (§1)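 Nonlytic real-time cytotoxicity: HEK293 + CellTox Green reagent plated, 5 h preincubation, pintool compound addition (23 nL in DMSO), 37 C for 40 h, fluorescence measured at successive time points.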
The nature of test [2]: A CellTox Green Cytotoxicity Assay to monitor cytotoxicity in HepG2 cells - 0 hour (AID 1224882). Note: nearly all actives have a fitted effect of over 35% in size. A digest of the protocol:
(§2)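 Read-out is fluorescence of a cyanine dye excluded from live cells that stains DNA of dead HepG2 cells, with signal proportional to cytotoxicity. Plates were read at 0, 8, 16, 24, 32 and 40 h after compound addition.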

The nature of test [3]: A CellTox Green Cytotoxicity Assay to monitor cytotoxicity in HepG2 cells - 32 hour (AID 1224883). Note: nearly all actives have a fitted effect of over 50% in size. Note: potency is the fitted concentration of half-maximal effect. A digest of the protocol:
as §2

The nature of test [4]: A CellTox Green Cytotoxicity Assay to monitor cytotoxicity in HEK293 cells - 8 hour (AID 1224884). Note: nearly all actives have a fitted effect of over 35% in size. A digest of the protocol: as §1
Test [5] is described as follows: qHTS RealTime-Glo MT Cell Viability Assay in HepG2 cells - 16 hour (AID 1224885). Note: nearly all actives have a fitted effect of over 50% in size. Summed up:
(§3)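 Cells + NanoLuc/prosubstrate dispensed (600 cells/well) → 5 h at 37 C/5% CO2 → compounds in DMSO transferred → 40 h incubation at 37 C, luminescence read at 0, 8, 16, 24, 32, 40 h.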
A general note: In qHTS, concentration-response curves come from the screen itself.

Test [6] is described as follows: qHTS RealTime-Glo MT Cell Viability Assay in HepG2 cells - 0 hour (AID 1224889). Note: nearly all actives have a fitted effect of over 50% in size. Note: potency is the fitted concentration of half-maximal effect. Summed up: as §3
The nature of test [7]: A CellTox Green Cytotoxicity Assay to monitor cytotoxicity in HepG2 cells - 8 hour (AID 1224890). Note: nearly all actives have a fitted effect of over 45% in size. Summed up: as §2
A short description of test [8]: qHTS assay to identify small molecule antagonists of the estrogen receptor alpha (ER-alpha) signaling pathway using the BG1 cell line in the presence of 0.1 nM 17-beta-estradiol - cell viability counter screen (AID 1259241). Note: nearly all actives have a fitted effect of over 40% in size. A digest of the protocol:
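Cytotoxicity counter-screen: live-cell protease activity measured by fluorescence (30 min reagent step) in the same wells. Cells were VM7Luc4E2 with endogenous ER-alpha and ERE-driven luciferase, treated 22 hr at 37C alongside 0.1 nM 17beta-estradiol final.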

A short description of test [9]: qHTS assay to identify small molecule antagonists of the androgen receptor (AR) signaling pathway using the MDA cell line in the presence of 0.5 nM R1881 - cell viability counter screen (AID 1259242). Note: nearly all actives have a fitted effect of over 45% in size. Note: potency is the fitted concentration of half-maximal effect. Summed up:
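Counter screen for cytotoxicity run in the same wells as the AR antagonist reporter screen: MDA-kb2 cells were treated 16 hr with test compounds and 0.5 nM R1881, then live-cell protease activity was measured by fluorescence.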

Test [10] addresses Estrogen receptor (Homo sapiens) (UniProt P03372). As to the kind of experiment: qHTS assay to identify small molecule antagonists of the estrogen receptor alpha (ER-alpha) signaling pathway using the BG1 cell line in the presence of 0.1 nM 17-beta-estradiol (AID 1259244). Note: nearly all actives have a fitted effect of over 50% in size. Note: potency is the fitted concentration of half-maximal effect. Summed up:
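Cells: VM7Luc4E2, endogenous ER-alpha, 4x ERE-luc stable. Pre-culture 5 d, phenol red-free, charcoal-stripped FBS. Plated 24 h, compound + E2 0.1 nM final, 22 h 37C/5% CO2. Readout ONE-Glo luminescence.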

Test [11] can be described thus: qHTS assay to identify small molecule HDAC inhibitors - cell viability counter screen (AID 1259365). Note: nearly all actives have a fitted effect of over 50% in size. Note: potency is the fitted concentration of half-maximal effect. A digest of the protocol:
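CellTiter-Glo luminescence (30 min, room temperature) reported viability after a 2 h compound exposure at 37 C. Cells: wild-type HCT-116, 1,500 per well, seeded the night before.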

Test [12] in a line: qHTS assay to identify small molecule antagonists of the sonic hedgehog signaling (Shh) pathway - cell viability counter screen (AID 1259367). Note: nearly all actives have a fitted effect of over 55% in size. Note: potency is the fitted concentration of half-maximal effect. Summed up:
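NIH/3T3-derived Gli1-Luc reporter cells (2,000 per well) rested 4 hr at 37 C, then received DMSO compounds plus conditioned medium. After 23 hr of treatment, CellTiter-Fluor was added for 1 hr at 37C and fluorescence read.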

Test [13] in a line: qHTS assay to identify small molecule agonists of the sonic hedgehog signaling (Shh) pathway (AID 1259368; calls by dose curve;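 note: NIH/3T3-derived 3T3Gli1-Luc cells carrying a stable Gli1-driven firefly luciferase reporter; series mostly up to about 92 µM; nearly all actives have a fitted effect of over 15% in size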). A digest of the protocol: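 3T3Gli1-Luc (NIH/3T3 clone, stable Gli1-Luc); 4 hr pre-incubation, then cpd in DMSO 24 hr, 37 C/5% CO2; luciferase reagent 30 min RT; luminescence.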
Test [14] can be described thus: qHTS RealTime-Glo MT Cell Viability Assay in HEK293 cells - 8 hour (AID 1224887). Note: nearly all actives have a fitted effect of over 50% in size. Note: potency is the fitted concentration of half-maximal effect. A digest of the protocol: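 Cells were seeded together with NanoLuc luciferase and a prosubstrate that viable cells reduce to a luciferase substrate. After a 5 h incubation at 37 C/5% CO2, compounds were added and luminescence was measured repeatedly during 40 h of treatment.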
A short description of test [15]: A CellTox Green Cytotoxicity Assay to monitor cytotoxicity in HEK293 cells - 16 hour (AID 1224888). Note: nearly all actives have a fitted effect of over 35% in size. A digest of the protocol: as §1
The nature of test [16]: qHTS assay to identify small molecule HDAC inhibitors (AID 1259364). Note: nearly all actives have a fitted effect of over 45% in size. Note: potency is the fitted concentration of half-maximal effect. A digest of the protocol: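 Luminescence from a cell-permeant luminogenic class I/II HDAC substrate reports endogenous deacetylase activity in intact HCT-116 cells treated with compounds for 2 h.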
Test [17] can be described thus: qHTS assay to identify small molecule agonists of the sonic hedgehog signaling (Shh) pathway - cell viability counter screen (AID 1259366). Note: nearly all actives have a fitted effect of over 50% in size. Note: potency is the fitted concentration of half-maximal effect. A digest of the protocol:
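Cytotoxicity counter screen: CellTiter-Fluor reagent added after 23 h compound exposure, then 1 h at 37C and fluorescence read. Cells were 3T3 Gli1-Luc, seeded 2,000 per well and dosed 4 h post-plating.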

Test [18] can be described thus: qHTS RealTime-Glo MT Cell Viability Assay in HEK293 cells - 24 hour (AID 1224886). Note: nearly all actives have a fitted effect of over 50% in size. Note: potency is the fitted concentration of half-maximal effect. Summed up: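 Tox21 10K qHTS, HEK293, 600 cells/well, RealTime-Glo reagent co-dispensed with cells; 5 h preincubation, compound by pintool, 37 C, luminescence at 0–40 h.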
The target of test [19] is Androgen receptor (Homo sapiens) (UniProt P10275). Nature of the test: qHTS assay to identify small molecule antagonists of the androgen receptor (AR) signaling pathway using the MDA cell line in the presence of 0.5 nM R1881 (AID 1259243). Note: nearly all actives have a fitted effect of over 50% in size. Note: potency is the fitted concentration of half-maximal effect. A digest of the protocol: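 Luciferase luminescence is the read-out: compounds are tested for suppressing 0.5 nM R1881-driven MMTV reporter activity in MDA-kb2 cells after 16 hr at 37C.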

A short description of test [20]: qHTS assay to identify small molecule phospholipidosis (PLD) inducers (AID 1259344; active = well fitted curve in the direction sought with a large enough effect; an effect the other way counts as inactive or inconclusive). Summed up:
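HepG2 cells on collagen I, attached 4 h at 37 C, were co-treated with compound and LipidTOX Red dye for 24 h at 37 C, then fixed with paraformaldehyde plus Hoechst 33342 and imaged by high-content microscopy for phospholipid accumulation.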

Molecules are shown by their SMILES. Records with an inconclusive call do not appear. Active and inactive are the calls of the source. Unless noted, calls come from the whole dose curve; as a rule, active = well fitted curve in the direction sought with a large enough effect in the repeat runs; inconclusive = weak or mixed curves; inactive = no such curve, though single readings can be large; an effect the other way counts as inactive or inconclusive.

Chain of Estrogen receptor (Homo sapiens) (P03372 whole entry, looked up): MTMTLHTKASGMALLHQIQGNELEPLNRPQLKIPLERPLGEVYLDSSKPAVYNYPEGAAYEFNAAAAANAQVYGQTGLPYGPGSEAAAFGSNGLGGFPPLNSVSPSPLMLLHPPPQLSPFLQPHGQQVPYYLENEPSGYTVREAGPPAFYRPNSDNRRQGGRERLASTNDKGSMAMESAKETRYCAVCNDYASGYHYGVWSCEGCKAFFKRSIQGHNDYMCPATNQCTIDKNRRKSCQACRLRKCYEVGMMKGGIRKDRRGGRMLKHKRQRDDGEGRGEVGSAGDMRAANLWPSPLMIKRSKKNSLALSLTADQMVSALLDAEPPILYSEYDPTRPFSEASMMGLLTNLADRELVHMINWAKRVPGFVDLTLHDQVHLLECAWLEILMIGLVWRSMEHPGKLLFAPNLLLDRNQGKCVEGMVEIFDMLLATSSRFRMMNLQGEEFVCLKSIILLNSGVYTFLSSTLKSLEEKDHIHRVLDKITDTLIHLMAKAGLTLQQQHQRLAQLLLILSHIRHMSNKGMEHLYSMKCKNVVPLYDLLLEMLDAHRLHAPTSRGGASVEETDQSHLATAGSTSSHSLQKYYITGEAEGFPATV
Chain of Androgen receptor (Homo sapiens) (P10275 whole entry, looked up): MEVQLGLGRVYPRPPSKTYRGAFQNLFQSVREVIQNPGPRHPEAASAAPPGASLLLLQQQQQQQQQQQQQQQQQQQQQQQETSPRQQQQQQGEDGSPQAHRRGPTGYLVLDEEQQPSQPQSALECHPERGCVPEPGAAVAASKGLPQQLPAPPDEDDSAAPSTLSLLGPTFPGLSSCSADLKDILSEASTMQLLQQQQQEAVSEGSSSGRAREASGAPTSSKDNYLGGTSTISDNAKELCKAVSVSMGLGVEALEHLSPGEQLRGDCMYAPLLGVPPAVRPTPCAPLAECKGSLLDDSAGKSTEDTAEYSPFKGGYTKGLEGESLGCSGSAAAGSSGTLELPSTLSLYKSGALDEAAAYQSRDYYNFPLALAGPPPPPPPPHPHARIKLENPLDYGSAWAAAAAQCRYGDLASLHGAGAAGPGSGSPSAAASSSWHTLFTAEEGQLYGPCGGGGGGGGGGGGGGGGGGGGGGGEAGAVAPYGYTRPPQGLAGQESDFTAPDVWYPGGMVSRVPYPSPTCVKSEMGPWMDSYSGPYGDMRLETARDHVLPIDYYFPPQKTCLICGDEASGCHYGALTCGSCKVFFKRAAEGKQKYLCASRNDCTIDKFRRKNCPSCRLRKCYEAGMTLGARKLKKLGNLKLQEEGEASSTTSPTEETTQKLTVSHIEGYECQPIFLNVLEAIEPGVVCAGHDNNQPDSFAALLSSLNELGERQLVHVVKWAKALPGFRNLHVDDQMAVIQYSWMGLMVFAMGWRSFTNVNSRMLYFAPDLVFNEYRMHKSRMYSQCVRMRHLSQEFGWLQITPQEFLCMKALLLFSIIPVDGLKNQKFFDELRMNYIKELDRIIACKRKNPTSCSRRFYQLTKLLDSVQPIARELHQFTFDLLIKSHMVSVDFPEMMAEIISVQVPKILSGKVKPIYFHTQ

Take `N#[N+]c1ccc2c(S(=O)(=O)[O-])cccc2c1O`: the Potency entry in [1], in test [2], in [3], in [4], in test [5] and in [6] was “inactive” in each case. For the same compound, the Potency entry in test [7], in [8], in [9], in [10], in [11] and in test [12] was “inactive” each time. In addition, the Potency entry in [13] is “inactive”.

With `CC1=C(Br)C(=O)C(Br)=C/C1=C(/c1ccccc1S(=O)(=O)O)c1cc(Br)c(O)c(Br)c1C`, the Potency entry in test [1], in [2], in test [3], in test [4], in [5] and in [14] was “inactive” in each case. Further, the Potency result in [15], in test [7] and in test [13] was “inactive” in each case. Further, the Potency was 16.7 µM (active) in test [6]; 7.39 µM (active) in [16]; 18.6 µM (active) in test [11]; 18.6 µM (active) in [17]; 20.8 µM (active) in [12].

In the case of `CCOc1cccc(-n2cc(C(=O)N3CCN(c4cc(C(=O)O)c5ccccc5c4)CC3)nc2-c2ccc(C)cc2)c1`, the Potency entry in test [1], in test [2], in test [3], in [4], in [5] and in test [18] was “inactive” in each case. The Potency entry in test [6], in test [7], in test [8], in [9], in test [19] and in [16] was “inactive” throughout. In addition, the Potency result in [17], in [12] and in [13] was “inactive” throughout.

Consider `CC(=O)OCCN(CCOC(C)=O)c1ccc(N=Nc2ccc([N+](=O)[O-])cc2C#N)cc1`, for which the Potency entry in test [1], in test [2], in [3], in test [4], in test [5] and in [15] was “inactive” each time. The Potency entry in [6], in test [7] and in test [13] was “inactive” in each case. In addition, the Potency was 54.5 µM (active) in test [9]; 27.3 µM (active) in [16]; 24.3 µM (active) in test [11]; 48.6 µM (active) in [17]; 54.5 µM (active) in test [12].

Turning to `OC[C@H]1O[C@@H](n2cnc3c(=S)nc[nH]c32)[C@H](O)[C@@H]1O`, the Potency result in [1], in test [2], in [3], in test [4], in test [5] and in [14] was “inactive” throughout. Also, the Potency result in test [15], in test [6], in [8], in [9], in [10] and in test [20] was “inactive” throughout. The Potency result in [16], in test [11], in test [17], in [12] and in test [13] was “inactive” throughout.

On to `C=CC(=O)OCC1CC2CC1C1CCC(COC(=O)C=C)C21` (stereo not drawn), for which the Potency in test [1] was 49 µM (active); in test [3], 43.6 µM (active). Also, the Potency entry in [2], in test [4], in test [14], in test [15], in test [6] and in test [7] was “inactive” throughout. The Potency result in [8], in test [9], in test [16], in test [11] and in test [13] was “inactive” throughout.

In the case of `Oc1c(I)cc(I)c2cccnc12`, the Potency result in test [1], in [2], in test [3], in test [4], in test [5] and in [14] was “inactive” in each case. Also, the Potency entry in [15], in [6], in test [7], in test [8], in test [9] and in test [20] was “inactive” each time. Besides, the Potency result in test [16], in test [11], in [17] and in test [12] was “inactive” throughout.

`CN1CCCN=C1COC(=O)C(O)(c1ccccc1)C1CCCCC1` (stereo not drawn): the Potency entry in test [1], in test [2], in test [3], in test [4], in [5] and in test [14] was “inactive” throughout. Further, the Potency entry in test [15], in test [6], in test [7], in [8], in test [9] and in test [10] was “inactive” each time. Further, the Potency result in test [16], in test [11], in test [17], in test [12] and in [13] was “inactive” throughout.

Regarding `CC(=O)[C@H]1[C@H](C#N)C[C@H]2[C@@H]3CC=C4C[C@@H](O)CC[C@]4(C)[C@H]3CC[C@@]21C`, the Potency entry in test [1], in test [2], in test [3], in [4], in test [5] and in test [14] was “inactive” in each case. Besides, the Potency result in [15], in test [7], in [8], in test [9], in test [10] and in test [16] was “inactive” in each case. In addition, the Potency result in [11], in test [17], in test [12] and in [13] was “inactive” in each case.

On to `CC(C)C(O)(c1ccc(OC(F)(F)F)cc1)c1cncnc1` (stereo not drawn), for which the Potency entry in [1], in [2], in [3], in [4], in test [5] and in test [14] was “inactive” throughout. In addition, the Potency entry in test [15], in test [6], in test [7], in test [9], in test [16] and in [11] was “inactive” in each case. Further, the Potency entry in test [17], in test [12] and in [13] was “inactive” each time.

Consider `O=C(O)CCc1nc(-c2ccccc2)c(-c2ccccc2)o1`, for which the Potency entry in [1], in test [2], in test [3], in test [4], in test [5] and in test [14] was “inactive” each time. Moreover, the Potency result in test [6], in test [7], in test [8], in test [9], in test [10] and in test [20] was “inactive” in each case. Besides, the Potency entry in [16], in test [11], in test [17], in test [12] and in [13] was “inactive” each time.

Turning to `Cc1[nH]cnc1CN1CCc2c(c3ccccc3n2C)C1=O`, the Potency entry in test [1], in [2], in test [3], in test [4], in test [5] and in test [14] was “inactive” in each case. For the same compound, the Potency result in [15], in test [6], in test [7], in [8], in [9] and in test [20] was “inactive” throughout. Further, the Potency entry in [16], in test [11], in [17], in test [12] and in test [13] was “inactive” throughout.

Turning to `C=C1c2cccc(O)c2C(O)=C2C(=O)[C@]3(O)C(O)=C(C(N)=O)C(=O)[C@@H](N(C)C)[C@@H]3[C@@H](O)[C@H]12`, the Potency result in [1], in [2], in test [3], in [4], in test [5] and in [14] was “inactive” each time. For the same compound, the Potency entry in test [15], in test [6], in test [7], in test [8], in test [10] and in test [20] was “inactive” in each case. In addition, the Potency result in test [16], in [11], in test [17], in test [12] and in [13] was “inactive” throughout.

With `COc1ccccc1NC(=O)c1cc2ccccc2cc1O`, the Potency entry in test [1], in test [2], in [3], in [4], in [15] and in [6] was “inactive” in each case. The Potency result in test [7], in [8], in test [9], in [11], in test [12] and in test [13] was “inactive” each time. The Potency is 34.7 µM (active) in test [18]; 34.7 µM (active) in test [14]; 30.6 µM (active) in [19]; 43.3 µM (active) in test [10]; 24.3 µM (active) in test [16].
